The OligoGym collection

molecular target: PCTP; assay: pooled miR-30 sensor sort-seq; sequence = guide strand; settings: shRNA
Further: reference of the scale not given here.

Sequence | sensor-assay potency score (higher = more potent)
TACATTTCTAAATATTCTGGGA | -0.38
TTGCACAATGGAATGATCGTGT | 0.345
TTCTTTAACATACTGGTCCCAT | -0.412
TTCTTGTTCATAGAGTTCTTTA | -0.702
AAGTCCAGTCTTCTTGTCCAGC | -1.17
TTTGCTAGCTGCCACAGCCATC | -1.46
TTGAACTGTAGAAGAAGGCAGC | -0.297
TAGAGTTCTTTAACATACTGGT | 0.218
TTATAGAACACACTTTTCTTCC | -0.218
TAGAACACACTTTTCTTCCCAG | 0.135
TTCATTATAGAACACACTTTTC | -1.43
TAACATACTGGTCCCATTGTTT | -0.841

molecular target: PC; assay: as above; settings: shRNA

Sequence | sensor-assay potency score (higher = more potent)
TTCTTGACCTCCTTGAACTTGG | -0.463
TTGGTCACATGAACCTTGCGGA | 0.159
TTCTCGTCGATGAACTGGGTGT | -0.428
TTGATGTCTATCACCTTCCCAG | -0.547
TACTGCAGTGAGTACTTGGTGC | -0.271
TTGACCTCCTTGAACTTGGAGC | -0.629
TAGTACTGCAGTGAGTACTTGG | -0.46
TTGAGGGAGTCAAACACACGGA | 0.00371
TTGTTGAGCACATTCTGCAGGA | 0.211
TTGAAGACCACGTTGTCTGGGT | 0.437
TCTCGCAGCAGGATGTCTCTGA | 0.144
TTCATCTGCTTTCTGCCGGTGC | -0.101

molecular target: PDE12; assay: as above; settings: shRNA

Sequence | sensor-assay potency score (higher = more potent)
TAACTTAAGTCTCTCACCCTTA | -0.0358
TTCTTTGTGAAGTGGGTCGGAC | -0.551
TTGAAGTTTACATATAAGCTTT | -0.258
TTCACCACAAGCACTTTTCAGC | -0.0283
TTGTAGTAAATCGCTAACTAAA | -1.21
TTGAGGTAGAGGTAGACCCTAA | -0.795
AAATGTAATCTAGACATCCATG | -1.09
TAGTACATAAGCATGATTCATT | -0.285
TAACTTCTTCATGACTAGGTAA | -0.476
TGAAATTGTAGTAAATCGCTAA | 0.612
TATCCTTTTAGAAGAGTCCTTT | 0.141
TAAATCGCTAACTAAATTGAGG | -0.622

molecular target: PDE1C; assay: as above; settings: shRNA

Sequence | sensor-assay potency score (higher = more potent)
ATTCTCTCCACAAATATCCCAG | -0.723
TGAACGATGCTCTTGAACCGGG | -0.343
AATTGTTTGACCAAAGACCGTA | 0.319
